# Measured values from PubChem BioAssay (EPA / NIEHS).
# Where “and” joins values, the source holds several entries; their conditions need not be identical. Equal entries are not always repeated. Records with an inconclusive call do not appear. Calls of active or inactive are those of the source. How the source made its calls, unless noted: active means hit-call score of the fitted dose curve at least 0.9, where 1 is the maximum; inconclusive means response in the unintended direction; inactive means score below 0.9.
# Columns and labels:
# [1] = target: Cytochrome P450 2C19 (Homo sapiens) (UniProt P33261); test: NVS_ADME_hCYP2C19: NovaScreen (NVS) CYP450-related Enzyme Activity (ADME) Assay for human CYP2C19 (AID 2283113);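 on AC50: potency for inhibition seen as loss of fluorescent signal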
# In short: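 Chemicals first screened in duplicate at 10 uM against recombinant human enzyme produced in insect cells; confirmed actives then run as concentration series. Fluorogenic substrate turnover read by fluorescence after 1 h, normalised to acetonitrile.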
# [2] = target: human CYP4F12, CYP4F12 (gene 66002) (UniProt Q9HCS2); test: NVS_ADME_hCYP4F12: NovaScreen (NVS) CYP450-related Enzyme Activity (ADME) Assay for human CYP4F12 (AID 2283111)
# In short: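 Recombinant enzyme with a fluorescent substrate, signal read at 0.5 h post-dose; activity loss analysed relative to acetonitrile. Compounds first run in duplicate at 10 uM, with follow-up concentration-response testing of actives.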
# [3] = target: human AKT serine/threonine Kinase 1 (AKT1), AKT1 (gene 207) (UniProt P31749); test: NVS_ENZ_hAKT1: NovaScreen (NVS) Enzymatic Assay for human AKT serine/threonine Kinase 1 (AKT1) (AID 2283138)
# Sequence of human AKT serine/threonine Kinase 1 (AKT1), AKT1 (gene 207) (P31749 whole entry, looked up): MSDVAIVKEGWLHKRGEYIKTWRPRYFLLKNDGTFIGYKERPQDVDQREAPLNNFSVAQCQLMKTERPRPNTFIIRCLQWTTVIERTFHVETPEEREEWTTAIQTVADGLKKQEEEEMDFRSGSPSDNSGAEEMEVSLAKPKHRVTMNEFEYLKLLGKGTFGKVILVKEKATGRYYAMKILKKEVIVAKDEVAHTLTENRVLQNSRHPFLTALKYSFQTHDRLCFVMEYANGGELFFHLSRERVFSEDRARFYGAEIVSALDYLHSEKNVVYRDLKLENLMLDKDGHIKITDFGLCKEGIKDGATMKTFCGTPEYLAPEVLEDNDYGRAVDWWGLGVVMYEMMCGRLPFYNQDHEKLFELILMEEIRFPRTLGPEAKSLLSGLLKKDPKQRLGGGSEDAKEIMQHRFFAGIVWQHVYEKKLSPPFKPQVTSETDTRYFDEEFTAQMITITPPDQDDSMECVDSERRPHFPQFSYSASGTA
# In short: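 Screening first at 25 uM (duplicate), with threshold-passing chemicals re-tested in concentration series to a 50 uM maximum. Kinase activity read by fluorescence with mobility-shift separation of substrate and product, 1 h after dosing, DMSO baseline.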
# [4] = target: rat CYP2A1, Cyp2a1 (gene 24894) (UniProt P11711); test: NVS_ADME_rCYP2A1: NovaScreen (NVS) CYP450-related Enzyme Activity (ADME) Assay for rat CYP2A1 (AID 2283114; active means hit-call score of the fitted dose curve at least 0.9, where 1 is the maximum; inactive means score below 0.9)
# In short: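 Cell-free fluorescence enzyme-activity read on recombinant rat CYP2A1, taken 0.75 h post-dosing. Compounds were screened in duplicate at 10 uM, then hits tested in concentration series (max 20 uM); inhibition scored relative to acetonitrile baseline.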
# [5] = system: rat CYP3A1, gene 25642; test: NVS_ADME_rCYP3A1: NovaScreen (NVS) CYP450-related Enzyme Activity (ADME) Assay for rat CYP3A1 (AID 2283126)
# In short: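 Compounds went first at 10 uM duplicate, then to series with 20 uM maximum. Fluorescence from substrate turnover by the recombinant enzyme was measured 0.5 h post-dosing, inhibition scored against acetonitrile vehicle.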
# [6] = target: rat CYP2A2, Cyp2a2 (gene 24895) (UniProt P15149); test: NVS_ADME_rCYP2A2: NovaScreen (NVS) CYP450-related Enzyme Activity (ADME) Assay for rat CYP2A2 (AID 2283116)
# In short: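 Compounds first tested in duplicate at 10 uM, then in singleton concentration series up to 20 uM when over threshold. Activity of the recombinant enzyme read by fluorescence at 0.2 h, normalised to acetonitrile vehicle.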
# [7] = target: human AMP-activated Protein Kinase, alpha 1 (AMPKa1), PRKAA1 (gene 5562) (UniProt Q13131); test: NVS_ENZ_hAMPKa1: NovaScreen (NVS) Enzymatic Assay for human AMP-activated Protein Kinase, alpha 1 (AMPKa1) (AID 2283130)
# Sequence of human AMP-activated Protein Kinase, alpha 1 (AMPKa1), PRKAA1 (gene 5562) (Q13131 whole entry, looked up): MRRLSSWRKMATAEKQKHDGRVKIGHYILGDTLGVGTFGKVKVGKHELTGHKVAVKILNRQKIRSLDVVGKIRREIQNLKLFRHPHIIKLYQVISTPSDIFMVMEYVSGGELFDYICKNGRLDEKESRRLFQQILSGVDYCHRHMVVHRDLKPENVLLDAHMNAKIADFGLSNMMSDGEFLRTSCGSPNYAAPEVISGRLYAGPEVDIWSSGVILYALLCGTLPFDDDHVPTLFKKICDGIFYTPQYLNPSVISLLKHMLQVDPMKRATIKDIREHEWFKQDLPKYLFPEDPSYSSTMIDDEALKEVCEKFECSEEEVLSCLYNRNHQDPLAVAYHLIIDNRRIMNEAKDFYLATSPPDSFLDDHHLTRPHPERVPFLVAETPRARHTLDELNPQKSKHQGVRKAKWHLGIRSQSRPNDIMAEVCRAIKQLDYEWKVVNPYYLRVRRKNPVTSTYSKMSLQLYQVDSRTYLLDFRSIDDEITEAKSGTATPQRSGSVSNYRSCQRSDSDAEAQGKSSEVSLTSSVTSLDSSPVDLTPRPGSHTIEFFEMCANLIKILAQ
# In short: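 Compounds were screened in duplicate at 25 uM, and those reaching ~30% inhibition were titrated up to 50 uM. The enzyme was recombinant human AMPKα1, and kinase turnover was read by fluorescence/mobility shift 1 h post-dosing as loss of signal versus DMSO.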
# [8] = target: human Aurora Kinase A - serine/threonine-protein Kinase 6 (AurA), AURKA (gene 6790) (UniProt O14965); test: NVS_ENZ_hAurA: NovaScreen (NVS) Enzymatic Assay for human Aurora Kinase A - serine/threonine-protein Kinase 6 (AurA) (AID 2283142)
# Sequence of human Aurora Kinase A - serine/threonine-protein Kinase 6 (AurA), AURKA (gene 6790) (O14965 whole entry, looked up): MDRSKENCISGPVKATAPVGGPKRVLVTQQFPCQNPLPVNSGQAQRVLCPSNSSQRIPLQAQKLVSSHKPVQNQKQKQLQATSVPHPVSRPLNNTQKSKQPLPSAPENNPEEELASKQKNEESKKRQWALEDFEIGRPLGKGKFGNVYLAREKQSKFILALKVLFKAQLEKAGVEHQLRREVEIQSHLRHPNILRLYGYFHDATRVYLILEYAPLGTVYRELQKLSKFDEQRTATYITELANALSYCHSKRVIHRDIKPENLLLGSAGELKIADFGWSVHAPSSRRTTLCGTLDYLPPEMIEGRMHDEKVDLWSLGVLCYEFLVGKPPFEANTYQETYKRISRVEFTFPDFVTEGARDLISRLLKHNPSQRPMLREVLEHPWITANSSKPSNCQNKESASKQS
# In short: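 Recombinant human AurA activity read by fluorescence after mobility-shift separation of product from substrate; 1 hour incubation. Chemicals first run in duplicate at 25 uM, then concentration series to 50 uM if over threshold; fitted relative to DMSO.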
# [9] = target: human Caspase 5 (CASP5), CASP5 (gene 838) (UniProt P51878); test: NVS_ENZ_hCASP5: NovaScreen (NVS) Enzymatic Assay for human Caspase 5 (CASP5) (AID 2283137)
# Sequence of human Caspase 5 (CASP5), CASP5 (gene 838) (P51878 whole entry, looked up): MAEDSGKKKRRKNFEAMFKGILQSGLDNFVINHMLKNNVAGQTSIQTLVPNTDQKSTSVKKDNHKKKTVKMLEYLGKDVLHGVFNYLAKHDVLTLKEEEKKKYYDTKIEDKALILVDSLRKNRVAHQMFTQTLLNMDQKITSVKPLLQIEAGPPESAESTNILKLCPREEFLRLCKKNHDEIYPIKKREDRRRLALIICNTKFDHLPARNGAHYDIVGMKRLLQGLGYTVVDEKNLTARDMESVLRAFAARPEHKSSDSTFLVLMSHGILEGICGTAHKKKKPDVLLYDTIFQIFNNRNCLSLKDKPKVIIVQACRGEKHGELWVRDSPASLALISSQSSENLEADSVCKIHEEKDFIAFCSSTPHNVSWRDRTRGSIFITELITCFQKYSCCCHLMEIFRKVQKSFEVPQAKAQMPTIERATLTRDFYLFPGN
# In short: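 Loss of fluorescent signal versus DMSO scored for E. coli-derived human CASP5 cleaving a fluorescent substrate, 2 h post-dosing; compounds first tested at 25 uM in duplicate, hits rerun in concentration series with 50 uM top concentration.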
# [10] = target: human Beta-secretase (BACE), BACE1 (gene 23621) (UniProt P56817); test: NVS_ENZ_hBACE: NovaScreen (NVS) Enzymatic Assay for human Beta-secretase (BACE) (AID 2283140);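 further: hits are inhibitors that reduce fluorescent substrate signal versus DMSO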
# Sequence of human Beta-secretase (BACE), BACE1 (gene 23621) (P56817 whole entry, looked up): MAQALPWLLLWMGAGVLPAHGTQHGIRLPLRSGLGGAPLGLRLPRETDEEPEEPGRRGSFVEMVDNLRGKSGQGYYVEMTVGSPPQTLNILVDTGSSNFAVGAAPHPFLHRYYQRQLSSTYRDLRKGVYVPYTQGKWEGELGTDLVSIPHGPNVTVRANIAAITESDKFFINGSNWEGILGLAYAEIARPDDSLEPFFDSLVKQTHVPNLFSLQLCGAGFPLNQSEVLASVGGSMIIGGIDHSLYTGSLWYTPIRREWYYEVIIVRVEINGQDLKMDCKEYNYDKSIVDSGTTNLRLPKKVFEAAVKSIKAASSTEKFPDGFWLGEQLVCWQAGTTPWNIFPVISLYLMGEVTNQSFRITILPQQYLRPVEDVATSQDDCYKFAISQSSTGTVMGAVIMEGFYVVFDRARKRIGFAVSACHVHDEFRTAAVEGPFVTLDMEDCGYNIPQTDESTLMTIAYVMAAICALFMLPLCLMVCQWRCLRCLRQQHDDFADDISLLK
# In short: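 Enzyme from SF9 cells was incubated 1 hour with compound and fluorogenic substrate, activity read by fluorescence. Single-concentration duplicates at 25 uM preceded concentration-response follow-up; fitting relative to DMSO baseline.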
# [11] = target: human AKT serine/threonine Kinase 2 (AKT2), AKT2 (gene 208) (UniProt P31751); test: NVS_ENZ_hAKT2: NovaScreen (NVS) Enzymatic Assay for human AKT serine/threonine Kinase 2 (AKT2) (AID 2283141)
# Sequence of human AKT serine/threonine Kinase 2 (AKT2), AKT2 (gene 208) (P31751 whole entry, looked up): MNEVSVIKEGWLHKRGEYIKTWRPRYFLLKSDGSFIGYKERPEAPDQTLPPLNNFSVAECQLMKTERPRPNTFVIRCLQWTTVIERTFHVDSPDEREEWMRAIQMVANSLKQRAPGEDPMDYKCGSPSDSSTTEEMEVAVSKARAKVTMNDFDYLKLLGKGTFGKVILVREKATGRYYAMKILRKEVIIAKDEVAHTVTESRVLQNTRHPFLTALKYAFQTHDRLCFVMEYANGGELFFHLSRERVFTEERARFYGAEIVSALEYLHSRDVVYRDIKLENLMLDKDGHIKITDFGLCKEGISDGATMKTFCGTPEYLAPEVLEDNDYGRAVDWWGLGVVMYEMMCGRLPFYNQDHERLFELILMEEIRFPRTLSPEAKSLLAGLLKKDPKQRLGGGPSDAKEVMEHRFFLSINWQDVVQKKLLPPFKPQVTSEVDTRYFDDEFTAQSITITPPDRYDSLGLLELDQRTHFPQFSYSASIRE
# In short: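 Cell-free fluorescence/electrophoretic mobility shift readout of recombinant human AKT2 activity, 1 h after chemical dosing. Duplicate primary screen at 25 uM, then singleton concentration-response up to 50 uM; loss of signal versus DMSO baseline.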
# [12] = target: human Caspase 2 (CASP2), CASP2 (gene 835) (UniProt P42575); test: NVS_ENZ_hCASP2: NovaScreen (NVS) Enzymatic Assay for human Caspase 2 (CASP2) (AID 2283135)
# Sequence of human Caspase 2 (CASP2), CASP2 (gene 835) (P42575 whole entry, looked up): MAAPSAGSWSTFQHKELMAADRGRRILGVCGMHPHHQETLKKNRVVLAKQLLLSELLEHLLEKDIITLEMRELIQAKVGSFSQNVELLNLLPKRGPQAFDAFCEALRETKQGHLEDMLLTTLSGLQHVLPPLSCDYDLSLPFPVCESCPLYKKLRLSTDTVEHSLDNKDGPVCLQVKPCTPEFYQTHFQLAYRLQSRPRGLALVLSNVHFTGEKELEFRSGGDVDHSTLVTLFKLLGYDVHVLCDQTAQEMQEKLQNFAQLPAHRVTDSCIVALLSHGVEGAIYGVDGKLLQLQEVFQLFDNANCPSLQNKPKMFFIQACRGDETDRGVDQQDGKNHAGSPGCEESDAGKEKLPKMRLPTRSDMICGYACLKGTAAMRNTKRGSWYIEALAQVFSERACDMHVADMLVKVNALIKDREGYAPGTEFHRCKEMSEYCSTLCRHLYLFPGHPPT
# In short: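 Single-point duplicate testing at 25 uM preceded concentration series topping at 50 uM. Activity of the recombinant E. coli-derived protease was followed by fluorescent substrate cleavage 1 h post-dosing, relative to DMSO.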
# [13] = target: human Acid Phosphatase 1 (ACP1), ACP1 (gene 52) (UniProt P24666); test: NVS_ENZ_hACP1: NovaScreen (NVS) Enzymatic Assay for human Acid Phosphatase 1 (ACP1) (AID 2283136)
# Sequence of human Acid Phosphatase 1 (ACP1), ACP1 (gene 52) (P24666 whole entry, looked up): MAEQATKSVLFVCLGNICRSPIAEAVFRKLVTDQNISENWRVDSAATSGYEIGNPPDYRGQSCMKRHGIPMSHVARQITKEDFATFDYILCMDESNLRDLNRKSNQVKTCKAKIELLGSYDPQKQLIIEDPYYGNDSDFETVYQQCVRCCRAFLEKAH
# In short: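 Cell-free fluorescence read-out of phosphatase activity, substrate and product separated by mobility shift, taken 1.5 h after compound addition; protein produced in Sf9. Single 25 uM duplicate screen, followed by concentration series for actives, scored as signal loss relative to DMSO.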
# [14] = target: CDK2 (gene 1017) (UniProt P24941); test: NVS_ENZ_hCDK2: NovaScreen (NVS) Enzymatic Assay for human Cyclin-Cependent Kinase 2 (CDK2) (AID 2283144)
# In short: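 Compounds screened in duplicate at 25 uM, then in singleton concentration-response to a maximum of 50 uM, against recombinant CDK2; kinase activity read 1 hr after dosing by fluorescence with mobility-shift separation of substrate and product.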
# [15] = target: rat CYP2C11, Cyp2c11 (gene 29277) (UniProt P08683); test: NVS_ADME_rCYP2C11: NovaScreen (NVS) CYP450-related Enzyme Activity (ADME) Assay for rat CYP2C11 (AID 2283118)
# In short: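 Screened first at 10 uM in duplicate, hits followed by concentration-response. Recombinant rat enzyme activity monitored by fluorescence 0.33 h post-dosing, normalised to acetonitrile negative control.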
# [16] = target: rat CYP2C13, Cyp2c13 (gene 171521) (UniProt P20814); test: NVS_ADME_rCYP2C13: NovaScreen (NVS) CYP450-related Enzyme Activity (ADME) Assay for rat CYP2C13 (AID 2283121)
# Sequence of rat CYP2C13, Cyp2c13 (gene 171521) (P20814 whole entry, looked up): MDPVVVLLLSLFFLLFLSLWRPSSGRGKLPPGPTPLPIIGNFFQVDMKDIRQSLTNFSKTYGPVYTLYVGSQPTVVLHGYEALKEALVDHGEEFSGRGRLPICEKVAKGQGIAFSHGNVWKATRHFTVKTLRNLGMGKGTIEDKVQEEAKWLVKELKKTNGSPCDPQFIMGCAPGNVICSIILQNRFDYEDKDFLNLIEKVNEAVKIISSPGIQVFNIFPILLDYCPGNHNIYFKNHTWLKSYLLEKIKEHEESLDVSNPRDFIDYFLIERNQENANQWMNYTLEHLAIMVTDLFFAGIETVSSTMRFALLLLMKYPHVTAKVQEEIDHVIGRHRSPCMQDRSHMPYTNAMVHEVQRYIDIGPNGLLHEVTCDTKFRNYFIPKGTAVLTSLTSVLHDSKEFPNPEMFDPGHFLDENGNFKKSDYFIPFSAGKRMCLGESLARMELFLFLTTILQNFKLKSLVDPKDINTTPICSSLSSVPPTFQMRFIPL
# In short: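 Inhibition is read as decreased fluorescent product formation, referenced to acetonitrile vehicle. Cell-free recombinant rat Cyp2c13 reaction ran 0.75 hour; compounds first at 10 uM in duplicate, then concentration series for actives.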
# [17] = target: rat CYP1A2, Cyp1a2 (gene 24297) (UniProt P04799); test: NVS_ADME_rCYP1A2: NovaScreen (NVS) CYP450-related Enzyme Activity (ADME) Assay for rat CYP1A2 (AID 2283115)
# In short: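 Primary testing ran in duplicate at 10 uM, with actives re-tested across concentration series. Fluorescence intensity from substrate turnover by recombinant protein, measured 1 hour post-dosing, with signal loss scored against acetonitrile vehicle.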
# [18] = target: Caspase-1 (Homo sapiens) (UniProt P29466); test: NVS_ENZ_hCASP1: NovaScreen (NVS) Enzymatic Assay for human Caspase 1 (CASP1) (AID 2283132)
# Sequence of Caspase-1 (Homo sapiens) (P29466 whole entry, looked up): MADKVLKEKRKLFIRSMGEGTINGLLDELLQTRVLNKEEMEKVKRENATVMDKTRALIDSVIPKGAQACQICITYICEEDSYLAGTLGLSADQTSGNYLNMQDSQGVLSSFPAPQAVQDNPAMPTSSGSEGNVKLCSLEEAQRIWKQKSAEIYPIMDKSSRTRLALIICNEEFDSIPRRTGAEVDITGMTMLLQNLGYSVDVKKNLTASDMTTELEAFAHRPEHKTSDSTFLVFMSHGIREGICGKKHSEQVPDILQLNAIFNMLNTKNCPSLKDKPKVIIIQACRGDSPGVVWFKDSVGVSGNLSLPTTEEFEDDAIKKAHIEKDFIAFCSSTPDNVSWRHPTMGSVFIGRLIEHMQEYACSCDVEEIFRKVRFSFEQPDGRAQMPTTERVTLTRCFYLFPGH
# In short: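 Compounds were first tested in duplicate at 25 uM, with follow-up concentration series up to 50 uM. The bacterially expressed enzyme was read by fluorescence at 1 h post-dosing. Signal loss versus DMSO baseline indicates reduced enzyme activity.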
# [19] = target: human Caspase 10 (CASP10), CASP10 (gene 843) (UniProt Q92851); test: NVS_ENZ_hCASP10: NovaScreen (NVS) Enzymatic Assay for human Caspase 10 (CASP10) (AID 2283133)
# In short: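 Fluorescence-intensity enzyme read-out of E. coli-expressed CASP10 activity, 1 h after compound. Single-point duplicates at 25 uM preceded concentration-response testing (top 50 uM) of hits; inhibition expressed as signal loss versus DMSO.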
# [20] = target: Cytochrome P450 3A4 (Homo sapiens) (UniProt P08684); test: NVS_ADME_hCYP3A4: NovaScreen (NVS) CYP450-related Enzyme Activity (ADME) Assay for human CYP3A4 (AID 2283110)
# Sequence of Cytochrome P450 3A4 (Homo sapiens) (P08684 whole entry, looked up): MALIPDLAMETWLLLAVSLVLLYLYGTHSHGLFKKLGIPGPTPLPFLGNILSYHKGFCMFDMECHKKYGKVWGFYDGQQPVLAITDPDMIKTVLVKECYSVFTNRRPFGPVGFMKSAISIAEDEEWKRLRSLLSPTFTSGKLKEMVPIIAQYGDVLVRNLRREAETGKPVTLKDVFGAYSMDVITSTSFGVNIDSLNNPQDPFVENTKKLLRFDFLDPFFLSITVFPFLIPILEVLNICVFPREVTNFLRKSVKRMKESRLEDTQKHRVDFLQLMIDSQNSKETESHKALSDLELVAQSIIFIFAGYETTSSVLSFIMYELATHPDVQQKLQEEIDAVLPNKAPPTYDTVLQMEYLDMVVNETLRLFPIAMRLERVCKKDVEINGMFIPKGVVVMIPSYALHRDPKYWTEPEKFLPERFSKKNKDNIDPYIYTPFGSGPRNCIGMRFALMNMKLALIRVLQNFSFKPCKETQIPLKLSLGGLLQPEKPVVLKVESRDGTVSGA
# In short: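 Compounds screened in duplicate at 10 uM, with follow-up concentration-response for actives, against insect-cell-expressed recombinant enzyme. Activity read by fluorescence 0.33 h after dosing; loss of signal versus acetonitrile control indicates inhibition.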
structure (smiles),measurement,setting,value
O=[N+]([O-])c1ccc(Nc2ccccc2)cc1,AC50,[1],5 µM (active)
OC(Cc1ccccc1Cl)(Cn1[nH]cnc1=S)C1(Cl)CC1 (stereo not given),AC50,[1],0.689 µM (active)
CCOP(=O)(OCC)OC(=CCl)c1ccc(Cl)cc1Cl,AC50,[1],1.45 µM (active)
Oc1cc(Cl)c(Cl)cc1Cl,AC50,[2],0.605 µM (active)
same,outcome,[3],inactive
COC(=O)Nc1cccc(OC(=O)Nc2cccc(C)c2)c1,AC50,[4],3.46 µM (active)
same,AC50,[5],11.4 µM (active)
CNC(=O)CSP(=O)(OC)OC,AC50,[1],2.11 µM (active)
O=C(O)COc1ccc(Cl)cc1,outcome,[6],inactive
CCCCCCCCCCCCOS(=O)(=O)O,outcome,[7],inactive
same,AC50,[8],28.5 µM (active)
Nc1ccc(N)cc1,AC50,[9],5.42 µM (active)
same,AC50,[10],15.1 µM (active)
CCOC(=O)C(SP(=S)(OC)OC)c1ccccc1 (stereo not given),AC50,[1],5 µM (active)
COc1ccccc1N,outcome,[3],inactive
same,outcome,[11],inactive
O=c1oc2ccccc2c(O)c1C(CC(O)c1ccc(-c2ccc(Br)cc2)cc1)c1ccccc1 (stereo not given),AC50,[9],9.45 µM (active)
O=C(N[C@H]1CN2CCC1CC2)c1ccc2c(c1)OCCO2,outcome,[7],inactive
same,outcome,[12],inactive
same,outcome,[10],inactive
same,outcome,[8],inactive
BrCCCCBr,outcome,[10],inactive
CCCCCCCCCCCCc1cccc(S(=O)(=O)O)c1,outcome,[7],inactive
same,outcome,[13],inactive
same,AC50,[3],35 µM (active)
same,AC50,[10],0.428 µM (active)
same,AC50,[8],16.1 µM (active)
N#Cc1cccnc1,outcome,[7],inactive
same,outcome,[13],inactive
same,outcome,[8],inactive
same,outcome,[14],inactive
Nc1c(Oc2ccccc2)cc(O)c2c1C(=O)c1ccccc1C2=O,AC50,[9],0.133 µM (active)
same,AC50,[10],5.73 µM (active)
Clc1cccc(Cl)c1Cl,outcome,[12],inactive
same,outcome,[13],inactive
same,outcome,[8],inactive
CC1(C)[C@H](C(=O)O[C@H](C#N)c2cccc(Oc3ccccc3)c2)[C@@H]1/C=C(\Cl)C(F)(F)F,AC50,[1],848 nM (active) and 3.32 µM (active)
same,outcome,[15],inactive
same,outcome,[16],inactive
same,outcome,[5],inactive
O=C(Cc1ccccc1)OCCc1ccccc1,AC50,[10],25 µM (active)
CCOC(=O)CCN(SN(C)C(=O)Oc1cccc2c1OC(C)(C)C2)C(C)C,AC50,[1],3.01 µM (active)
CC(C=O)Cc1ccc2c(c1)OCO2 (stereo not given),AC50,[1],5 µM (active)
CC(C)(c1ccccc1)c1cc(-n2nc3ccccc3n2)c(O)c(C(C)(C)c2ccccc2)c1,outcome,[17],inactive
O=C(O)C1(c2ccc3c(c2)OC[C@H](Cc2ccc(-c4ccccc4)cc2)[C@H]3O)CCCC1,outcome,[7],inactive
CN(C)C(=S)S,outcome,[1],inactive
same,outcome,[10],inactive
[Cl][Sn]([c]1ccccc1)([c]1ccccc1)[c]1ccccc1,AC50,[1],1.25 µM (active)
CC(C)O.CC(C)O.OCCN(CCO)CCO.OCCN(CCO)CCO.[Ti],AC50,[7],1.5 µM (active)
same,AC50,[18],1.37 µM (active)
same,AC50,[19],8.59 µM (active)
same,AC50,[12],3.12 µM (active)
same,AC50,[9],1.81 µM (active)
same,AC50,[3],0.00319 µM (active)
same,AC50,[10],7.67 µM (active)
same,AC50,[11],3.46 µM (active)
same,AC50,[8],4.96 µM (active)
same,AC50,[14],0.003 µM (active)
Cc1cc(C(C)(C)c2ccc(O)c(C)c2)ccc1O,outcome,[20],inactive
same,AC50,[1],1.04 µM (active)
